Measured values taken from PubChem BioAssay AID588849 (Broad Institute, 2011).
Entries with a potency or affinity are not part of this list. The source made the active and inactive calls. How the calls were made is not given here.

Target: CAAX prenyl protease 2 (Homo sapiens) (UniProt Q9Y256)
Test: inhibition of Ras-converting CAAX protease Rce1 – biochemical, yeast membranes, quenched-peptide fluorescence, cherry-pick, dose response (AID 588849)
Settings: yeast membrane fractions expressing human Rce1, quenched-peptide fluorescence, 4 h; series mostly up to 10 µM; activity change, negative = inhibition: at the top concentration

Chain of CAAX prenyl protease 2 (Homo sapiens) (Q9Y256 whole entry, looked up): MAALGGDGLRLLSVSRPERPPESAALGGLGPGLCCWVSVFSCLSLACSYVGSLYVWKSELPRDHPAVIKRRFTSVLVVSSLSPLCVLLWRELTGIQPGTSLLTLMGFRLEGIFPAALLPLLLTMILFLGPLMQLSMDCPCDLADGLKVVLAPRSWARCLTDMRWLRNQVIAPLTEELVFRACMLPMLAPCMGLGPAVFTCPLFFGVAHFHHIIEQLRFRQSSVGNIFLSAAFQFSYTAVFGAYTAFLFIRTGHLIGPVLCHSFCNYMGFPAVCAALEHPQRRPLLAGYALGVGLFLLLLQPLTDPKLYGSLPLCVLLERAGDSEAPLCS

Activity change, negative = inhibition, inactive:
O=C(C1=C[C@@H](C2CC2)C[C@@H](OCc2ccc(CO)cc2)O1)N1CCN(Cc2ccccc2)CC1 3.16%
Cc1nc(N2CCOCC2)c2c(C)c(C(=O)Nc3ccc(C(F)(F)F)cc3)sc2n1 -9.73%
Cc1cc(NC(=O)c2oc3ccccc3c2C)ccc1-n1cnnn1 -14.9% [at 3.5 µM]
Cc1ccc(Nc2nc(-c3ccc(S(=O)(=O)N4CCOCC4)cc3)cs2)cc1Cl 21%
CC1=CC2=NC(=O)CC(C)(C(=O)N(CC(=O)NC3CCCC3)Cc3ccccc3)N2C=C1 (stereo not given) 7.96%
COc1cc2c(cc1OC)C(C)N(C(=O)c1cc3c(=O)oc4ccc(C)cc4c3s1)CC2 (stereo not given) 14.6%
Cc1cc2nn(-c3cccc4ccccc34)nc2cc1NC(=O)c1cccs1 95.4%
O=C1CN(C(=O)NCC(=O)N2CCCC2)c2ccccc2N1 -24.5%
CC1(C)CC2CC(C)(CN2S(=O)(=O)c2ccc(N)cc2)C1 (stereo not given) -9.72%
NS(=O)(=O)c1ccc(NC(=O)/C=C/c2cn(-c3ccccc3)nc2-c2cccc(Cl)c2)cc1 0.326%
Cc1cccc(N2C(=O)c3cccc4c(N5CCCCC5)c([N+](=O)[O-])cc(c34)C2=O)c1C 7.91%
CCN1CCN(c2ccc(NC(=O)c3cccc(OCc4ccccc4)c3)cc2)CC1 -8.32%
NC(=O)[C@H]1CC2(CC(c3cccc(NC(=O)COc4ccc(Cl)cc4)c3)=NO2)CN1C(=O)C(c1ccccc1)c1ccccc1 (stereo not given in full) -18.9%
CCOC(=O)c1sc2nc(C3CC3)cc(-c3ccc(F)cc3)c2c1N 8.35%
O=C1OCCN1C(=O)[C@H]1[C@H](c2ccc(F)cc2)C(c2ccc(F)cc2)=NN1c1ccc(Br)cc1 -16.6%
